Compounds with a hit are over-represented: about 2.6% of the library has one in this group of screens.
TPT1 inhibitor: inhibitors of Candida albicans tRNA 2'-phosphotransferase TPT1; recombinant caTPT1, FP RNA substrate dephosphorylation; inhibition, % at 5 µM; 300,000 tested, 0.81% active;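 active means inhibition above the mean of all tested compounds plus 3 SD, set per screening campaign, cut at about 24% in these data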;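 further: plate controls were DMSO alone for no effect and ferristatin control at 100 nM for full effect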
IDE cell inh: inhibitors of human insulin-degrading enzyme in cells | P14735 | HEK cells, FAbetaB cleavage, fluorescence polarization | inhibition, % at 5.59 µM | 320,000 tested, 0.41% active;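 active means percent inhibition above the average of all tested compounds plus 3 SD, set per screening campaign, cut at about 16% in these data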;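 further: IDE supplied by intact live HEK cells; FP after avidin binding of uncleaved biotin substrate so inhibition keeps polarization high; 0% = DMSO wells and 100% = 60 µM reference IDE inhibitor Ii1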
Target sequence (P14735 whole entry, looked up): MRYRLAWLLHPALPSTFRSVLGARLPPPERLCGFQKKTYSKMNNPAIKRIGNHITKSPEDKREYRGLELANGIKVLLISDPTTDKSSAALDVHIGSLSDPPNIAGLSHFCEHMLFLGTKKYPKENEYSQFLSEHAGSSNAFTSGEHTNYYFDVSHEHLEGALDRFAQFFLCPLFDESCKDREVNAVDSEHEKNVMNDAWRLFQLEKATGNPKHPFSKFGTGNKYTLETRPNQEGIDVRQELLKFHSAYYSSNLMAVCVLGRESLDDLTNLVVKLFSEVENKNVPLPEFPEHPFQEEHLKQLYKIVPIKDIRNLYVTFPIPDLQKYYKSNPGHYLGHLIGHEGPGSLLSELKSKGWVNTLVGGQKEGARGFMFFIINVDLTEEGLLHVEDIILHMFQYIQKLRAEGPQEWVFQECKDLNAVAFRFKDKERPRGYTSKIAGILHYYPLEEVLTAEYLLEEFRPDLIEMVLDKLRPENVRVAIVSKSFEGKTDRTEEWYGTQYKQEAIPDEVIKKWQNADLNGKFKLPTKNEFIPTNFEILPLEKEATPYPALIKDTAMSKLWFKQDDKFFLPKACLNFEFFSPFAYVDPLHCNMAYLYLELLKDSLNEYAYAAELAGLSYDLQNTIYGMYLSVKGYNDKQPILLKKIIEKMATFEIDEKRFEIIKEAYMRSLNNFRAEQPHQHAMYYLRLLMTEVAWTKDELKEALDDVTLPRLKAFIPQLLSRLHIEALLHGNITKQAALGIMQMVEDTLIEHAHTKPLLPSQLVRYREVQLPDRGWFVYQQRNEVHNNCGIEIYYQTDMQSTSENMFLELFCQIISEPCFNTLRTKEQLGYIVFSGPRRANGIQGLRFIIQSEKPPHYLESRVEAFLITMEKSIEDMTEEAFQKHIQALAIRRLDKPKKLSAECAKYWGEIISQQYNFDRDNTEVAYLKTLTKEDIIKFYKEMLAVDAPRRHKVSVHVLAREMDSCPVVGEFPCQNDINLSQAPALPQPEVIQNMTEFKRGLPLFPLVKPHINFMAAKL
Myeloid diff MLP: promotes myeloid progenitor differentiation; AID 624256; ER-HoxA9 myeloid progenitors, lysozyme-GFP differentiation, flow cytometry; calls only at 10 µM; 360,000 tested, 1% active;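 active means normalized GFP-positive differentiation at or above the plate's own cutoff, the solvent-only control mean plus 3 SD; inconclusive means no clear call, values can overlap the other calls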;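 further: cells exposed to compound for four days before flow analysis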
IDE cell activ: IDE (human) activation, cell-based; HEK cells, FAbeta-B cleavage, fluorescence polarization; 0% vehicle, 100% cell-free pure enzyme wells; activation, % at 5.96 µM; 340,000 tested, 0.073% active; AID 493087;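 active means activation above the mean of all tested compounds plus 3 SD, set per screening campaign, cut at about 17% in these data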
CRFBP-R2 agonist: agonists of human CRF-binding protein/CRF-R2 receptor complex; 350,000 tested, 0.46% active; HEK293 CRF-R2/CRF-BP, calcium dye fluorescence (FLIPR); percent of saturating CRF peptide response; AID 588473; activation, % at 13.2 µM;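 active means activation of at least 50%, plus an integration ratio under a set limit after plate pattern correction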;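 further: plate controls were neutral control wells without compound for no effect and CRF at EC100 for full effect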
CRFBP-R2 block: antagonists of CRF-binding protein/CRF-R2 receptor complex; 350,000 tested, 0.59% active; HEK293 CRF-R2/CRF-BP, CRF-induced calcium fluorescence; inhibition, % at 11.8 µM;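 active means inhibition of the ligand-induced calcium signal above about 50% at the single tested concentration, limit read from the data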
* = called active by the depositor; i = inactive; ? = inconclusive; . = no result given; + = active, no number.

SMILES	TPT1 inhibitor	IDE cell inh	Myeloid diff MLP	IDE cell activ	CRFBP-R2 agonist	CRFBP-R2 block
CCc1ccc(N=C2NC(=O)/C(=C/c3cc(OC)c(O)c(OC)c3)S2)cc1	.	.	i	-47	5	-25
COC(=O)CCCC1=CC2=C(c3ccccc3)C(=O)C(C)(OC(=O)C3CCCC3)C(=O)C2=CN1CCc1ccccn1 (centres undefined)	-6	-7	i	3	2	57*
COC(=O)/C=C/c1ccc2c(c1)OCO2	5	0	i	0	-2	1
CS(=O)(=O)N(Cc1ccccc1Cl)c1ccc(C(=O)NCc2ccccn2)cc1	-5	-2	i	-2	-1	11
NC(N)=NN=C1c2ccccc2-c2ccccc21	0	6	+	0	-1	4
O=C(O)C1CC(=O)N(Cc2ccccc2)C1 (centres undefined)	-2	-1	i	0	0	-4
O=C1/C(=C/c2cccs2)COc2ccccc21	-3	3	i	-1	0	-11
COCCN1C(=O)Cc2c1nc(N)c1c(N)nc(N3CCN(c4ccc(F)cc4)CC3)c(C#N)c21	28*	-1	i	4	0	2
COCc1ccc(CN2CCCCC2C(=O)Nc2ccc(Oc3ccccc3)nc2)o1 (centres undefined)	0	1	i	0	0	-2
O=C(CCSCCc1ccccn1)Nc1cccc([N+](=O)[O-])c1	-5	-5	i	1	-3	19
CN1\C(=C/C=C/C=C/C=[N+](C)C)C(C)(C)c2ccccc21	.	.	+	-82	49	-75
COc1ccc(CC(=O)O/N=C(\N)c2cccc([N+](=O)[O-])c2)cc1	3	-6	i	-3	-3	67*
CCOc1ccc(C(=O)c2cccs2)cc1	2	4	i	2	-1	51*
COc1ccc(CCNC(=O)c2ccc3nc(N4CCCCC4)sc3c2)cc1OC	-3	3	i	-5	0	2
CCOc1ccc(NS(=O)(=O)c2ccc(C(=O)NCC3(N4CCCCC4)CCCCC3)cc2)cc1	5	7	?	-2	62*	-36
Cc1c(O)nc(SCC(=O)Nc2ccc3c4c(cccc24)CC3)n(-c2ccc(F)cc2)c1=O	-3	4	i	-4	0	-33
N#CC1=C(N)Oc2cc(N)ccc2C1c1cccnc1 (centres undefined)	-1	-1	i	0	-1	-5
O=C(Cc1cccs1)NC1(C(=O)NC2CCCC2)CCCCC1	-1	-1	i	-5	-2	17
COCCN(C(=O)COC(=O)c1ccc(C=O)cc1)c1c(N)n(Cc2ccccc2)c(=O)[nH]c1=O	2	-1	i	4	1	1
COc1cccc(-c2ccc(NC(=O)C3CCCN(Cc4ccc(CO)o4)C3)cc2)c1 (centres undefined)	-2	5	i	1	2	-9
O=C(/C=C/c1ccco1)N1CCN(c2ncccn2)CC1	-1	5	i	2	-3	27
CCN(C(=O)COC(=O)c1c2c(nc3ccccc13)/C(=C/c1ccccc1)CC(C)C2)C1CCS(=O)(=O)C1 (centres undefined)	-1	7	+	5	0	-63
CC(=O)Nc1ccccc1OCC(=O)N(Cc1ccccc1)C(C)C	-6	3	+	1	-6	-1
O=C(Nc1nc2ccccc2[nH]1)c1ccccc1O	1	1	i	5	0	-14
CC(=O)Nc1cc(-c2ccccc2N(C)C)cn2c(-c3cccc(C(F)(F)F)c3)cnc12	.	.	+	.	.	.
SMILES	TPT1 inhibitor	IDE cell inh	Myeloid diff MLP	IDE cell activ	CRFBP-R2 agonist	CRFBP-R2 block
Cc1ccc(/C=C/C(=O)Nc2cccc(S(=O)(=O)N3CCOCC3)c2)o1	2	-9	+	4	-1	8
O=C(COC(=O)COc1ccc2ccccc2c1)NCC(F)(F)F	0	-2	i	1	1	-6
CC1CCCC(C)N1C(=O)COC(=O)COc1ccc(C#N)cc1 (centres undefined)	.	-3	i	3	0	72*
CC1=NN(c2ccccc2)C(c2ccco2)C1 (centres undefined)	.	.	i	5	-2	7
CC(C)CNC(=O)CN1c2cccc3cccc(c23)S1(=O)=O	2	0	i	-3	1	79*
COc1ccc(C(=O)Nc2cc(=O)n(C)c(=O)n2C)cc1	-1	-5	i	0	0	104*
